Measured values published in PMC7862700, “An all-to-all approach to the identification of sequence-specific readers for epigenetic DNA modifications on cytosine”.

What was measured:
Assay in all cases: DAPPL (digital affinity profiling via proximity ligation, sequencing); 10 mM Tris-HCl pH 7.5, 50 mM NaCl, 1 mM DTT, 4% glycerol, room temperature, 30 min; GST-TFs on glutathione beads, 16-mer random dsDNA library, 0.1% formaldehyde crosslink after washing; high values mean tight binding
FEV = molecular target: T1, FEV (Homo sapiens, UniProt Q99581 1-238); conditions: protein: recombinant; tags: N-terminal GST; dsDNA, one strand shown
T1 sequence: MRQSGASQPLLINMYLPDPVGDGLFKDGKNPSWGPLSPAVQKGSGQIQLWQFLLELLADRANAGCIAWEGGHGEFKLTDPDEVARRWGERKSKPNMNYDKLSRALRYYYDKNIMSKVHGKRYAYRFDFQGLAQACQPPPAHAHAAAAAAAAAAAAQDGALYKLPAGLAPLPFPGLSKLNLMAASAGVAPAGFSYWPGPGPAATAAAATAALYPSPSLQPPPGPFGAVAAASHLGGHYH
In short: (§1)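 Human transcription factors carrying a GST fusion were produced in yeast, bound to glutathione beads, tagged with DNA barcodes and pooled together with a tag-only sample. Each pool was held with 200 nmole of a random double-stranded 16-mer DNA library in Tris/NaCl/DTT/glycerol buffer for 30 min at room temperature, then washed, crosslinked in 0.1% formaldehyde, proximity-ligated with BsaI/T4 ligase (1 h, 37 °C), PCR-amplified and sequenced on an Illumina NextSeq500. Binding signal is the read frequency of each hexamer for a given factor divided by its frequency in the tag-only sample.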

ETV5 = ETV5 (Homo sapiens, UniProt P41161 1-510); conditions: protein: recombinant; tags: N-terminal GST; dsDNA, one strand shown
In short: as §1

HSF1 = HSF1 (Homo sapiens, UniProt Q00613 1-529); conditions: protein: recombinant; tags: N-terminal GST; chain copies: 3; dsDNA, one strand shown
In short: as §1

SPIC = molecular target: T2, SPIC (Homo sapiens, UniProt Q8N5J4 1-248); conditions: protein: recombinant; tags: N-terminal GST; dsDNA, one strand shown
T2 sequence: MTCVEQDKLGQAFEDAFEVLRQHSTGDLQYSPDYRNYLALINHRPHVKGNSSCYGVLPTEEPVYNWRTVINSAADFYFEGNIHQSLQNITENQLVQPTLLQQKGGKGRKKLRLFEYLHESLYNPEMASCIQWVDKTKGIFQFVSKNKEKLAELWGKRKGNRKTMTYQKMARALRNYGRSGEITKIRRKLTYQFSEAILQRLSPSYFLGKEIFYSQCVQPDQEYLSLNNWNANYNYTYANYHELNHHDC
In short: as §1

ELF4 = ELF4 (Homo sapiens, UniProt Q99607 1-663); conditions: protein: recombinant; tags: N-terminal GST; dsDNA, one strand shown
In short: as §1

ELK4 = molecular target: T3, ELK4 (Homo sapiens, UniProt P28324-2 1-405); conditions: protein: recombinant; tags: N-terminal GST; dsDNA, one strand shown
T3 sequence: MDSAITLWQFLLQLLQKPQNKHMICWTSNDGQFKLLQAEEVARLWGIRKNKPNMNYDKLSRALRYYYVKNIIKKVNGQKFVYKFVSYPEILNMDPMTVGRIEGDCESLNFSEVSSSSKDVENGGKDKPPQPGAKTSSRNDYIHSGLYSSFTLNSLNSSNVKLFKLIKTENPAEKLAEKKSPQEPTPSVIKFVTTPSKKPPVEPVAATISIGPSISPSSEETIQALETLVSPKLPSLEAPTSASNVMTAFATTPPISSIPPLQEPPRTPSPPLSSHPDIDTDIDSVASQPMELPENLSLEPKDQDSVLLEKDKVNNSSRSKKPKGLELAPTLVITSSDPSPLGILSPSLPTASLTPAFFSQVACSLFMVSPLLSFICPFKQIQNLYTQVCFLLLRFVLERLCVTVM
In short: as §1

ETV2 = molecular target: T4, ETV2 (Homo sapiens, UniProt O00321 1-342); conditions: protein: recombinant; tags: N-terminal GST; dsDNA, one strand shown
T4 sequence: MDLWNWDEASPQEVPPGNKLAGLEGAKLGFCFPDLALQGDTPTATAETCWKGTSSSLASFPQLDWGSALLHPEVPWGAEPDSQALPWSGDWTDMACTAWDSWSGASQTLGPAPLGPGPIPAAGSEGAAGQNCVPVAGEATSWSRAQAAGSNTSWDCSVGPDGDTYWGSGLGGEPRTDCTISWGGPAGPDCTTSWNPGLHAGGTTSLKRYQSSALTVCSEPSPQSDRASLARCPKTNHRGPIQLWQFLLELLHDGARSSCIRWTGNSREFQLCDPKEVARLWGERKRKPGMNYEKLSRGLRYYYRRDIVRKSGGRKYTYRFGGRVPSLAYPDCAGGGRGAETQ
In short: as §1

ELF3 = molecular target: T5, ELF3 (Homo sapiens, UniProt P78545 1-371); conditions: protein: recombinant; tags: N-terminal GST; dsDNA, one strand shown
T5 sequence: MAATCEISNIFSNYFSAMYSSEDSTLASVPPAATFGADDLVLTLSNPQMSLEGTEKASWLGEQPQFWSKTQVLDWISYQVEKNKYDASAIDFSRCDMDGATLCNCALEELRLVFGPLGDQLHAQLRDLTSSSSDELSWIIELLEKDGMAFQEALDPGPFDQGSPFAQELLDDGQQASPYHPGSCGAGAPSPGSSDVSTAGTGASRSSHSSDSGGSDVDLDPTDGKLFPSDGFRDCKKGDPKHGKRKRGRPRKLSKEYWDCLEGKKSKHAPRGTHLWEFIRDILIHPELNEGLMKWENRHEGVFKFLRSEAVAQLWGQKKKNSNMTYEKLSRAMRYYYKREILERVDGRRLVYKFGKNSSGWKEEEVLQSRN
In short: as §1

CRX = CRX (Homo sapiens, UniProt O43186 1-299); conditions: protein: recombinant; tags: N-terminal GST; dsDNA, one strand shown
In short: as §1

ETV1 = ETV1 (Homo sapiens, UniProt P50549 1-477); conditions: protein: recombinant; tags: N-terminal GST; dsDNA, one strand shown
In short: as §1

Chain of CRX (O43186 whole entry): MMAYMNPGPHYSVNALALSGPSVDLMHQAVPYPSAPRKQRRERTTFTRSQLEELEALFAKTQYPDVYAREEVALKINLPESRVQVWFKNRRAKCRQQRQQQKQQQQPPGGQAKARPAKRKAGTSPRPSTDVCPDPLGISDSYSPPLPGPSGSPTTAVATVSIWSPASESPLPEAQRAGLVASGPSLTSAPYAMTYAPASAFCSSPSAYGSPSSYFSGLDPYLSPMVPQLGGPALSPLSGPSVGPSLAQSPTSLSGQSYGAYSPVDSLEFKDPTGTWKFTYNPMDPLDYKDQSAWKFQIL
Chain of HSF1 (Q00613 whole entry): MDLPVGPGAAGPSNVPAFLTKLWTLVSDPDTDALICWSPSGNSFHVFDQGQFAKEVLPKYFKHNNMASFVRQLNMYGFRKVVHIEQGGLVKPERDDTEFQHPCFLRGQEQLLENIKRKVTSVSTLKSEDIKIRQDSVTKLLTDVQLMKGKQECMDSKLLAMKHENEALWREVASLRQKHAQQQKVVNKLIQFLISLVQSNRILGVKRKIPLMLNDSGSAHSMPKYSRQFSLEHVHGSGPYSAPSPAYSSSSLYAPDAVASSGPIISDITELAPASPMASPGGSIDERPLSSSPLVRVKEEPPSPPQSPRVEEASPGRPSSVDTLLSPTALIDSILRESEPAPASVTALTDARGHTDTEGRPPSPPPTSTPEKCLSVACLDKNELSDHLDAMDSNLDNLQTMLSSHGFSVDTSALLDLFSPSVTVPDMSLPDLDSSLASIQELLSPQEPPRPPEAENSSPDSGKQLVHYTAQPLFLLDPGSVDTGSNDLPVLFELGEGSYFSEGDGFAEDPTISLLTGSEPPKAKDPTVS
Chain of ELF4 (Q99607 whole entry): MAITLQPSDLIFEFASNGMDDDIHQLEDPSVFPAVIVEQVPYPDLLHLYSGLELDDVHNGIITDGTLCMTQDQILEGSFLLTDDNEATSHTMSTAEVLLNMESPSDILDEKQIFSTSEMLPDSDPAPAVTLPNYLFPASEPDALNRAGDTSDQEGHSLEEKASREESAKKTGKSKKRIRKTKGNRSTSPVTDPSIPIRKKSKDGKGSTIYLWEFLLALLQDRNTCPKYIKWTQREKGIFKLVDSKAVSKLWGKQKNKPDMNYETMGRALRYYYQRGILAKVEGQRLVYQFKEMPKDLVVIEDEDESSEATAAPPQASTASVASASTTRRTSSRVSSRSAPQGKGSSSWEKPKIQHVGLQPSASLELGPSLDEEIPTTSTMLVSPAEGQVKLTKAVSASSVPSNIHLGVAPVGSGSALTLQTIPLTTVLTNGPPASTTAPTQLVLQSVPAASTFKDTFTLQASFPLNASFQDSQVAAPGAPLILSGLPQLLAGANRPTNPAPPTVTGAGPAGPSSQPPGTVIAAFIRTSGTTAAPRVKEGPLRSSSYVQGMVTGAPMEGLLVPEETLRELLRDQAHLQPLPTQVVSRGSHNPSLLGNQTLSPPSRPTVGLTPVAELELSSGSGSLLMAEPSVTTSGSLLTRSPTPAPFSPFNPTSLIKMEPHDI
Chain of ETV1 (P50549 whole entry): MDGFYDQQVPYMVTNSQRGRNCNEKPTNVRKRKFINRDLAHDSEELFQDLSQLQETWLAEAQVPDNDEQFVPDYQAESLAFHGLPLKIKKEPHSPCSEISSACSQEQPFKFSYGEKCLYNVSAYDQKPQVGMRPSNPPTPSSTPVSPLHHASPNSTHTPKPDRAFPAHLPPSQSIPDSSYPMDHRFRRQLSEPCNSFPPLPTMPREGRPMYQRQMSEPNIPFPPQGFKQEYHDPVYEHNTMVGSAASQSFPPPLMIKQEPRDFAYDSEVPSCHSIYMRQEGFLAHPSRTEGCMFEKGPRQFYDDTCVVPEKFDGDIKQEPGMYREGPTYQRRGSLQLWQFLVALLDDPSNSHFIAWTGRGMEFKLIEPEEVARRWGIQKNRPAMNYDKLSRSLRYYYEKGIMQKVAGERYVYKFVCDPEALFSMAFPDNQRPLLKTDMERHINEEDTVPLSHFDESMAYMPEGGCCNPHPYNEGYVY
Chain of ETV5 (P41161 whole entry): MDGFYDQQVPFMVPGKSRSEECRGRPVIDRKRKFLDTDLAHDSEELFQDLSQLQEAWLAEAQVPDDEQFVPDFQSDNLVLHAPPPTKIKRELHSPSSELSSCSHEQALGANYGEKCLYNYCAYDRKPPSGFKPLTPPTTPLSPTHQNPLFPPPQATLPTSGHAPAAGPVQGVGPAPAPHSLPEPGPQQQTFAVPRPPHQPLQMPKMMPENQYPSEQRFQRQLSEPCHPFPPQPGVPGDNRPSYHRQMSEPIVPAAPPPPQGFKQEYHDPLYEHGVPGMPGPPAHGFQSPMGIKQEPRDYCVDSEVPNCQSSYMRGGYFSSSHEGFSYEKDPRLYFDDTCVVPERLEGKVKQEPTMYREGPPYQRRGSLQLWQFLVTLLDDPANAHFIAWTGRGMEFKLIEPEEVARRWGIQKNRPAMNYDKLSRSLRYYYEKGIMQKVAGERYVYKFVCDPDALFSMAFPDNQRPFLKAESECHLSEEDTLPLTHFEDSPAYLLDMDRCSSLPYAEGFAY

## TACTAT
FEV
  binding signal: 1.31 fold enrichment (6-mer frequency, TF over GST control)
ETV5
  binding signal: 1.31 fold enrichment (6-mer frequency, TF over GST control)
HSF1
  binding signal: 1.37 fold enrichment (6-mer frequency, TF over GST control)
SPIC
  binding signal: 1.45 fold enrichment (6-mer frequency, TF over GST control)
ELF4
  binding signal: 1.35 fold enrichment (6-mer frequency, TF over GST control)
ELK4
  binding signal: 1.33 fold enrichment (6-mer frequency, TF over GST control)
ETV2
  binding signal: 1.4 fold enrichment (6-mer frequency, TF over GST control)
ELF3
  binding signal: 1.2 fold enrichment (6-mer frequency, TF over GST control)
CRX
  binding signal: 1.48 fold enrichment (6-mer frequency, TF over GST control)
ETV1
  binding signal: 1.28 fold enrichment (6-mer frequency, TF over GST control)

## GAAATC
FEV
  binding signal: 2.32 fold enrichment (6-mer frequency, TF over GST control)
ETV5
  binding signal: 1.58 fold enrichment (6-mer frequency, TF over GST control)
HSF1
  binding signal: 1.23 fold enrichment (6-mer frequency, TF over GST control)
SPIC
  binding signal: 1.48 fold enrichment (6-mer frequency, TF over GST control)
ELF4
  binding signal: 1.42 fold enrichment (6-mer frequency, TF over GST control)
ELK4
  binding signal: 1.31 fold enrichment (6-mer frequency, TF over GST control)
ETV2
  binding signal: 1.45 fold enrichment (6-mer frequency, TF over GST control)
ELF3
  binding signal: 1.27 fold enrichment (6-mer frequency, TF over GST control)
CRX
  binding signal: 1.26 fold enrichment (6-mer frequency, TF over GST control)
ETV1
  binding signal: 1.5 fold enrichment (6-mer frequency, TF over GST control)

## GGCCTT
FEV
  binding signal: 1.14 fold enrichment (6-mer frequency, TF over GST control)
ETV5
  binding signal: 1.16 fold enrichment (6-mer frequency, TF over GST control)
HSF1
  binding signal: 1.05 fold enrichment (6-mer frequency, TF over GST control)
SPIC
  binding signal: 1.16 fold enrichment (6-mer frequency, TF over GST control)
ELF4
  binding signal: 1.25 fold enrichment (6-mer frequency, TF over GST control)
ELK4
  binding signal: 1.09 fold enrichment (6-mer frequency, TF over GST control)
ETV2
  binding signal: 1.07 fold enrichment (6-mer frequency, TF over GST control)
ELF3
  binding signal: 1.15 fold enrichment (6-mer frequency, TF over GST control)
CRX
  binding signal: 1.02 fold enrichment (6-mer frequency, TF over GST control)
ETV1
  binding signal: 1.1 fold enrichment (6-mer frequency, TF over GST control)

## ATTTGG
FEV
  binding signal: 1.4 fold enrichment (6-mer frequency, TF over GST control)
ETV5
  binding signal: 1.36 fold enrichment (6-mer frequency, TF over GST control)
HSF1
  binding signal: 1.5 fold enrichment (6-mer frequency, TF over GST control)
SPIC
  binding signal: 1.34 fold enrichment (6-mer frequency, TF over GST control)
ELF4
  binding signal: 1.26 fold enrichment (6-mer frequency, TF over GST control)
ELK4
  binding signal: 1.43 fold enrichment (6-mer frequency, TF over GST control)
ETV2
  binding signal: 1.37 fold enrichment (6-mer frequency, TF over GST control)
ELF3
  binding signal: 1.44 fold enrichment (6-mer frequency, TF over GST control)
CRX
  binding signal: 1.73 fold enrichment (6-mer frequency, TF over GST control)
ETV1
  binding signal: 1.36 fold enrichment (6-mer frequency, TF over GST control)

## CTCAAT
FEV
  binding signal: 1.23 fold enrichment (6-mer frequency, TF over GST control)
ETV5
  binding signal: 1.31 fold enrichment (6-mer frequency, TF over GST control)
HSF1
  binding signal: 1.17 fold enrichment (6-mer frequency, TF over GST control)
SPIC
  binding signal: 1.17 fold enrichment (6-mer frequency, TF over GST control)
ELF4
  binding signal: 1.26 fold enrichment (6-mer frequency, TF over GST control)
ELK4
  binding signal: 1.3 fold enrichment (6-mer frequency, TF over GST control)
ETV2
  binding signal: 1.4 fold enrichment (6-mer frequency, TF over GST control)
ELF3
  binding signal: 1.22 fold enrichment (6-mer frequency, TF over GST control)
CRX
  binding signal: 1.25 fold enrichment (6-mer frequency, TF over GST control)
ETV1
  binding signal: 1.27 fold enrichment (6-mer frequency, TF over GST control)

## CCTGTT
FEV
  binding signal: 1.67 fold enrichment (6-mer frequency, TF over GST control)
ETV5
  binding signal: 1.79 fold enrichment (6-mer frequency, TF over GST control)
HSF1
  binding signal: 1.2 fold enrichment (6-mer frequency, TF over GST control)
SPIC
  binding signal: 1.91 fold enrichment (6-mer frequency, TF over GST control)
ELF4
  binding signal: 1.72 fold enrichment (6-mer frequency, TF over GST control)
ELK4
  binding signal: 1.55 fold enrichment (6-mer frequency, TF over GST control)
ETV2
  binding signal: 1.62 fold enrichment (6-mer frequency, TF over GST control)
ELF3
  binding signal: 1.62 fold enrichment (6-mer frequency, TF over GST control)
CRX
  binding signal: 1.21 fold enrichment (6-mer frequency, TF over GST control)
ETV1
  binding signal: 1.69 fold enrichment (6-mer frequency, TF over GST control)

## CCCATT
FEV
  binding signal: 1.28 fold enrichment (6-mer frequency, TF over GST control)
ETV5
  binding signal: 1.38 fold enrichment (6-mer frequency, TF over GST control)
HSF1
  binding signal: 1.15 fold enrichment (6-mer frequency, TF over GST control)
SPIC
  binding signal: 1.43 fold enrichment (6-mer frequency, TF over GST control)
ELF4
  binding signal: 1.23 fold enrichment (6-mer frequency, TF over GST control)
ELK4
  binding signal: 1.26 fold enrichment (6-mer frequency, TF over GST control)
ETV2
  binding signal: 1.56 fold enrichment (6-mer frequency, TF over GST control)
ELF3
  binding signal: 1.22 fold enrichment (6-mer frequency, TF over GST control)
CRX
  binding signal: 1.19 fold enrichment (6-mer frequency, TF over GST control)
ETV1
  binding signal: 1.25 fold enrichment (6-mer frequency, TF over GST control)

## ATTTGC
FEV
  binding signal: 1.29 fold enrichment (6-mer frequency, TF over GST control)
ETV5
  binding signal: 1.4 fold enrichment (6-mer frequency, TF over GST control)
HSF1
  binding signal: 1.47 fold enrichment (6-mer frequency, TF over GST control)
SPIC
  binding signal: 1.29 fold enrichment (6-mer frequency, TF over GST control)
ELF4
  binding signal: 1.23 fold enrichment (6-mer frequency, TF over GST control)
ELK4
  binding signal: 1.3 fold enrichment (6-mer frequency, TF over GST control)
ETV2
  binding signal: 1.23 fold enrichment (6-mer frequency, TF over GST control)
ELF3
  binding signal: 1.33 fold enrichment (6-mer frequency, TF over GST control)
CRX
  binding signal: 1.5 fold enrichment (6-mer frequency, TF over GST control)
ETV1
  binding signal: 1.38 fold enrichment (6-mer frequency, TF over GST control)
